According to the antibiotic and cytotoxicity screens of Wong et al. (2023):
The campaign covered roughly 39,000 compounds. About 1,500 (3.8%) were called active. The sample as a whole holds a higher share of actives than the screen did.

What follows are compounds tested on HSkMC (human skeletal muscle cells) (assay: cytotoxicity call (relative viability < 0.9)). Settings: 10 µM.

Row | SMILES | cytotoxicity call
1 | C[C@@H]1CCCCO[C@@H](CN(C)Cc2ccc(C(=O)O)cc2)[C@@H](C)CN([C@H](C)CO)C(=O)c2cc(NC(=O)CCC(F)(F)F)ccc2O1 | inactive
2 | C[C@@H]1CN([C@@H](C)CO)C(=O)c2cccc(NS(=O)(=O)c3cn(C)cn3)c2O[C@@H]1CN(C)C(=O)NC1CCCCC1 | inactive
3 | Cc1ccc(S(=O)(=O)N2C[C@H](O)COC[C@@H]3O[C@H](CC(=O)NCCN4CCCCC4)CC[C@H]32)cc1 | inactive
4 | C[C@H]1CN([C@@H](C)CO)C(=O)Cc2cc(NS(C)(=O)=O)ccc2O[C@@H]1CN(C)Cc1ccc(C(=O)O)cc1 | inactive
5 | COc1ccc(S(=O)(=O)N(C)C[C@@H]2Oc3cc(C4=CCCC4)ccc3S(=O)(=O)N([C@H](C)CO)C[C@@H]2C)cc1 | inactive
6 | CC(=CCO)CCC(C)CCCC(C)CCCC(C)C (centres undefined) | active
7 | C[C@H]1CN([C@@H](C)CO)C(=O)c2cc(NC(=O)Nc3ccc(F)cc3)ccc2O[C@@H]1CN(C)CC1CCCCC1 | inactive
8 | C[C@H]1CN([C@@H](C)CO)C(=O)c2cc(NC(=O)Nc3cccc4ccccc34)ccc2O[C@@H]1CN(C)C(=O)Nc1cccc2ccccc12 | inactive
9 | COc1ccc(S(=O)(=O)N(C)C[C@@H]2Oc3cc(C#CC4CC4)ccc3S(=O)(=O)N([C@@H](C)CO)C[C@@H]2C)cc1 | inactive
10 | C[C@@H]1CN([C@@H](C)CO)C(=O)c2c(c3ccccc3n2C)-c2ccccc2CO[C@@H]1CN(C)Cc1cccc(C(F)(F)F)c1 | active
11 | C[C@@H]1CN([C@@H](C)CO)C(=O)c2cc(NC(=O)Cc3cn(C)c4ccccc34)ccc2O[C@H]1CN(C)Cc1ccc(Oc2ccccc2)cc1 | inactive
12 | C[C@@H]1CN([C@H](C)CO)C(=O)Cc2cc(NC(=O)Nc3ccccc3)ccc2O[C@@H]1CN(C)Cc1ccc(Oc2ccccc2)cc1 | active
13 | C[C@H](CO)N1C[C@H](C)[C@@H](CN(C)Cc2ccncc2)Oc2ccc(NC(=O)Nc3ccc(C(F)(F)F)cc3)cc2CC1=O | active
14 | C=CCC[C@H](Cc1ccc(F)cc1)C(=O)OC[C@H]1CCCN1C(=O)[C@@H](CC=C)CC(=O)N(CCO)Cc1ccccc1 | active
15 | CS(=O)(=O)N1CC(=O)Nc2ccccc21 | inactive
16 | C[C@H]1CCCCO[C@H](CN(C)Cc2ccc(Cl)c(Cl)c2)[C@@H](C)CN([C@@H](C)CO)C(=O)c2cc(NC(=O)Nc3ccc(F)cc3)ccc2O1 | inactive
17 | C[C@H](CO)N1C[C@H](C)[C@H](CN(C)C(=O)Nc2cccc3ccccc23)Oc2ccc(NC(=O)Nc3ccc4c(c3)OCO4)cc2CC1=O | inactive
18 | Cc1ccc(-c2cnc3c(c2)C(=O)N([C@@H](C)CO)C[C@@H](C)[C@H](CN(C)C(=O)Cc2ccncc2)O3)cc1 | inactive
19 | COc1ccc(S(=O)(=O)N(C)C[C@@H]2Oc3ccc(NS(=O)(=O)c4ccc(F)cc4)cc3CC(=O)N([C@H](C)CO)C[C@H]2C)cc1 | inactive
